Laboratory results published in PubChem BioAssay (Tox21).
Inconclusive results are not listed. Unmarked numbers belong to inactive results. Activity calls are given as the source filed them. The call rests on the fitted dose curve; in most records, active means well fitted inhibition curve with a large enough effect in the repeat runs; inconclusive means weak or mixed curves; inactive means no such curve, though single readings can be large or run the other way.

Test: qHTS assay to identify small molecule antagonists of the estrogen related receptor (ERR) signaling pathway from Tox21 library (AID 1224848); further: nearly all actives have a fitted effect of over 50% in size
Settings: ERR reporter cell line, luciferase antagonist mode, 18 h; series mostly up to 92.4 µM
Excerpt: U.S. Tox21 Program National Center for Advancing Translational Sciences [NCATS] NIH Chemical Genomics Center [NCGC] U.S. Environmental Protection Agency [EPA] National Institutes of Environmental Health Sciences [NIEHS] National Toxicology Program [NTP] U.S. Food and Drug Administration [FDA] Tox21 Assay Overview: Estrogen related receptors (ERRs), the first orphan nuclear receptors discovered, play an important role in the control of cellular energy metabolism. ERRs are required for high-energy production in response to the environmental challenges. ERR-alpha was also identified as an adverse marker for breast cancer progression; ERR-alpha-positive tumors have a poor prognosis. To screen and to identify environmental compounds that perturb the ERR signaling pathways could provide valuable information for potential therapeutic or preventive measures in the treatment of metabolic disease. For identifying ERR antagonists, ERR cell line (provided by NTP) has been used to screen Tox21 10K library.
Tox21 Assay Protocol Summary: The ERR cells were dispensed at 2,000 cells/5 ul/well in 1536-well white plates using a Multidrop dispenser. After the assay plates were incubated at a 37 C/5% CO2 incubator for 6 hours, 23 nL of compounds dissolved in DMSO, positive and negative controls or DMSO only was transferred to the assay plate by a pin tool. The plates were incubated at 37 C for 18 hours. 4 ul/well of One-Glo reagent was added into the assay plates using a Flying Reagent Dispenser. After 30-minute incubation at room temperature, the luminescence intensity in the plates was measured using a ViewLux plate reader.
On the % scale 0 is the no-effect control and ±100 the full control effect; potency means the concentration at half of the fitted maximal effect.

Row | SMILES | activity, negative = inhibition | Potency
1 | C=CCCCCCCCCCCCCCCCC | 6.89% [at 8.39 µM] | –
2 | Cc1ccc(S(=O)(=O)NC2CCCCC2)cc1 | – | 27.1 µM (active)
3 | CCCC1C(CC)=CC(CC)=CN1c1ccccc1 (stereo not given) | – | 43.3 µM (active)
4 | CSc1ccc(Oc2ccc(S(N)(=O)=O)cc2CN(C)C)cc1C | – | 5.45 µM (active)
5 | N#C/C(=C1/SC[C@@H](c2ccc(Cl)cc2Cl)S1)n1ccnc1 | – | 23.7 µM (active)
6 | OC/C(Br)=C(\Br)CO | – | inactive
7 | CC1(C)C(=O)N(Br)C(=O)N1Cl | – | inactive
8 | COCCOC(=O)C1=C(C)NC(C)=C(C(=O)OC/C=C/c2ccccc2)C1c1cccc([N+](=O)[O-])c1 (stereo not given) | – | 7.5 µM (active)
9 | CCOC(=O)CC(=O)C(=O)OCC | – | 27.3 µM (active)
10 | C[C@]12CCC(=O)C=C1C=C[C@@H]1[C@@H]2CC[C@@]2(C)[C@H]1CC[C@@]21CCC(=O)O1 | – | 23.7 µM (active)
11 | O=C(Nc1ccccc1)Nc1ccccc1 | – | inactive
12 | CC[C@H](NC(=O)c1cc(F)ccc1NS(=O)(=O)c1cccc2cccnc12)c1ccccc1 | – | 32.5 µM (active)
13 | CCC(=O)Oc1ccc(/C(CC)=C(\CC)c2ccc(OC(=O)CC)cc2)cc1 | – | 27.3 µM (active)
14 | CN1C(=O)CC(C)(c2ccccc2)C1=O (stereo not given) | – | inactive
15 | COc1cc2c(cc1OC)-c1cc(=Nc3c(C)cc(C)cc3C)n(C)c(=O)n1CC2 | – | 13.3 µM (active)
16 | Cc1nc2ccccc2s1 | – | inactive
17 | CCCCC(=O)O[C@]1(C(=O)CO)[C@@H](C)C[C@H]2[C@@H]3CCC4=CC(=O)C=C[C@]4(C)[C@@]3(F)[C@@H](O)C[C@@]21C | – | 54.5 µM (active)
18 | COC(=O)Nc1nc2ccc(C(=O)c3cccs3)cc2[nH]1 | – | inactive
19 | CCCCC1C(=O)N(c2ccccc2)N(c2ccc(O)cc2)C1=O (stereo not given) | – | 21.1 µM (active)
20 | NC(=O)Cn1c(=O)cc(CCN2CCN(c3nccc4sccc34)CC2)c2ccc(F)cc21 | – | 54.5 µM (active)

Row | SMILES | activity, negative = inhibition | Potency
21 | CCOC(=O)[C@@H](C)Oc1ccc(Oc2nc3ccc(Cl)cc3o2)cc1 | – | 48.6 µM (active)
22 | c1ccc(COCc2ccccc2)cc1 | – | inactive
23 | CC(=O)[C@H]1CC[C@H]2[C@@H]3C[C@H](C)C4=CC(=O)CC[C@]4(C)[C@H]3[C@@H](O)C[C@]12C | – | 26.6 µM (active)
24 | CCCCCCCCCCCC(=O)[O][Sn]([CH2]CCC)([CH2]CCC)[O]C(=O)CCCCCCCCCCC | – | inactive
25 | Cc1ccc(Nc2nccc(N(C)c3ccc4c(C)n(C)nc4c3)n2)cc1S(N)(=O)=O | – | 11.9 µM (active)
26 | Cc1ccc(/C=N/n2c(-c3ccccc3)csc2=S)cc1 | – | inactive
27 | C[N+]1(C)CCC(=C(c2ccccc2)c2ccccc2)CC1 | – | inactive
28 | CO[C@H]1O[C@H](CO)[C@@H](O)[C@H](O)[C@H]1O | – | inactive
29 | CC(C)CCCC(=O)O | – | inactive
30 | C=CC(C)(O)CCCC(C)CCCC(C)CCCC(C)C (stereo not given) | – | inactive
31 | CC1=CC(=O)CC(C)(C)C1(O)/C=C/C(C)=C\C(=O)O (stereo not given) | – | inactive
32 | [O]=[Bi] | -9.31% [at 8.39 µM] | –
33 | CC1CC(O)CC(C)(C)C1 (stereo not given) | – | inactive
34 | CCCCCCCCSCCO | – | inactive
35 | CCCCCCCCCCCCCCCCBr | 8.88% [at 19 µM] | –
36 | CNC(=O)N(c1ccccc1)c1ccccc1 | – | inactive
37 | CCN(Cc1cccc(S(=O)(=O)O)c1)c1ccc(C(=C2C=CC(=[N+](CC)Cc3cccc(S(=O)(=O)[O-])c3)C=C2)c2ccccc2)cc1 | – | inactive
38 | CN1CCN(CCCN2c3ccccc3Sc3ccc(S(=O)(=O)N(C)C)cc32)CC1 | – | 26.6 µM (active)
39 | c1cc[c]([Bi]([c]2ccccc2)[c]2ccccc2)cc1 | – | 61.1 µM (active)
40 | NC(=O)Nc1ccc(Cl)c(Cl)c1 | – | inactive
